Several values for one entry are separate records, joined by “and”; a condition that tells them apart may be missing. Equal values may be shown once. Inconclusive results are not listed. Activity calls are given as the source filed them. Calls follow the shape of the dose curve; as a rule, active = well fitted inhibition curve with a large enough effect; inconclusive = small, poorly fitted or top-dose-only effect; inactive = flat fitted curve, though single readings scatter.

Ubiquitin carboxyl-terminal hydrolase 1 (Homo sapiens), sequence (O94782 whole entry, looked up): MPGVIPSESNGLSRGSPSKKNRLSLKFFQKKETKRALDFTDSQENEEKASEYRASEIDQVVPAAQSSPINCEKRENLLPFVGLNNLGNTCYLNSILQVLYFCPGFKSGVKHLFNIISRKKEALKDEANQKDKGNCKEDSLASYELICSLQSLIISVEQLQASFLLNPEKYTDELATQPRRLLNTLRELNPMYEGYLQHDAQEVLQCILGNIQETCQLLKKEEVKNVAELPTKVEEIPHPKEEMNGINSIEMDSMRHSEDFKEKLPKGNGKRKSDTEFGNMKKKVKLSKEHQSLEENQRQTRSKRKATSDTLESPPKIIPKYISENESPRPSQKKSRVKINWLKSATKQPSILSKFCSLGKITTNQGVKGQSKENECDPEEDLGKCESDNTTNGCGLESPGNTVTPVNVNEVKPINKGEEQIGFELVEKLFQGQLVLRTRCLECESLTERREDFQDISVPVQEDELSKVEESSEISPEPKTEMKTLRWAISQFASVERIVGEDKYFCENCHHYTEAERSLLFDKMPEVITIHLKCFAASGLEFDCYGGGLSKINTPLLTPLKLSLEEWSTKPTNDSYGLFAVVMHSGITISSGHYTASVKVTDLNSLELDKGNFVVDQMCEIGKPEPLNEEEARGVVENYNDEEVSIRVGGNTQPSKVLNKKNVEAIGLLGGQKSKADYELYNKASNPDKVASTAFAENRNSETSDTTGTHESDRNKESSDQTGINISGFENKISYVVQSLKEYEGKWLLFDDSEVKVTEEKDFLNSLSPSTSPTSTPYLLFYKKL

For this experiment, the target named is Ubiquitin carboxyl-terminal hydrolase 1 (Homo sapiens) (UniProt O94782). Kind of experiment: Inhibitors of USP1/UAF1: SAR in Primary Assay. Particulars: Recombinant USP1/UAF1, Ub-Rhodamine cleavage fluorescence; series mostly up to 57.1 µM. The text has this:
Deubiquitinating enzymes (DUBs) are a class of enzymes that can cleave isopeptide bond formed between the C-terminal carboxylate of ubiquitin and a lysine side-chain amino group on the target protein. Among them, ubiquitin specific proteases (USPs) constitute the largest DUB family. Human USPs are emerging as promising targets for pharmacological intervention because of their connection to a number of human diseases, including prostate, colon and breast cancer (1, 2), pediatric acute lymphoblastic leukemia (3), and familial cylindromatosis (4). The advantage of inhibiting USPs lies in the potential specificity of therapeutic intervention that can lead to better efficacy and reduce nonspecific side effects. In a collaboration between the University of Delaware and the NIH Chemical Genomics Center, a high-throughput screen assay was developed to screen for USP1/UAF1 inhibitors (5). This assay was used to test the analogs that were synthesized based on SAR around the original hit. NIH Chemical Genomics Center [NCGC] NIH Molecular Libraries Probe Centers Network [MLPCN] MLPCN Grant: DA030552-01 Assay Submitter (PI): Zhihao Zhuang, University of Delaware 1. Priolo, C., et al. (2006) The isopeptidase USP2a protects human prostate cancer from apoptosis. Cancer Res 66, 8625-8632 2. Popov, N., et al. (2007) The ubiquitin-specific protease USP28 is required for MYC stability. Nat Cell Biol 9, 765-774 3. De Pitta, C., et al. (2005) A leukemia-enriched cDNA microarray platform identifies new transcripts with relevance to the biology of pediatric acute lymphoblastic leukemia. Haematologica 90, 890-898 4. Kovalenko, A., et al. (2003) The tumour suppressor CYLD negatively regulates NF-kappaB signalling by deubiquitination. Nature 424, 801-805 5. Chen, J., et al. (2011) Selective and cell-active inhibitors of the USP1/ UAF1 deubiquitinase complex reverse cisplatin resistance in non-small cell lung cancer cells. Chem Bio 18(11):1390-400.
3 microliters of reagents (buffer in columns 3 and 4 as negative control and 1nM USP1/UAF1 complex in columns 1, 2, and 5-48) are dispensed into Greiner black solid bottom 1536-well assay plates. Compounds are then transferred via Kalypsys pin tool equipped with 1536-pin array (10nl slotted pins, V&P Scientific, San Diego, CA). Following an incubation step of 15 min at room temperature, 1ul of Ub-Rho substrate (150nM final concentration) is added to initiate the reaction. The plates are immediately centrifuged at 1000 rpm for 15 seconds, and subsequently transferred to a ViewLux high-throughput CCD imager (PerkinElmer) wherein kinetic measurements of fluorescence are acquired using 480 nm excitation/540 nm emission filter set (6 reads every 60 seconds, see Table 1). All reagents are diluted in an assay buffer consisting of 50mM HEPES (pH 7.8), 0.5mM EDTA, 0.1 mg/ml BSA, 1mM TCEP, and 0.01% Tween-20.
Regarding `CC(C)c1ccccc1-c1nc(NCc2ccc(-c3cccnc3)cc2)c2occc2n1`, the Potency is 152 nM (active).

Take `CC(C)c1ccccc1-c1ncc(F)c(NC(C)(C)c2ccc(-n3ccnn3)cc2)n1`: the Potency was 4820 nM (active).

Consider `N#Cc1ccc(-c2nc(NCc3ccc(-c4ccnc(C(F)(F)F)c4)cc3)c3ccccc3n2)cc1`, for which the Potency result is “inactive”.

For `FC(F)c1ccccc1-c1nc(NCc2ccc(-c3cccnc3)cc2)c2ccccc2n1`, the Potency is 1360 nM (active).

As to `CC(Nc1nc(-c2ccccc2C(F)(F)F)nc2ccccc12)c1ccc(-c2ccccc2)cc1` (stereo not given), the Potency was 4820 nM (active).

Turning to `Cc1cnc(-c2ccccc2C(C)C)nc1NCc1ccc(-c2cccnc2)cc1`, the Potency is 68.1 nM (active).

On to `CC(C)c1ccccc1-c1nc(NCc2ccc(-c3cccnc3)cc2)c2sccc2n1`, for which the Potency was 121 nM (active).

For `CC(C)c1ccccc1-c1nc(NCc2ccc(-c3cccnc3)cc2)c2ccsc2n1`, the Potency was 242 nM (active).

Turning to `CC(C)c1ccccc1-c1nc(NCc2ccc(-c3cccnc3)cc2)c2[nH]cnc2n1`, the Potency was 121 nM (active).

With `COc1ccccc1-c1ncc(C)c(NCc2ccc(-c3cccnc3)cc2)n1`, the Potency was 764 nM (active).

As for `O=[N+]([O-])c1ccccc1-c1nc(NCc2ccc(-c3cccnc3)cc2)c2ccccc2n1`, the Potency is 4290 nM (active).

Regarding `Cc1ccc(-c2ccc(CN(C)c3nc(-c4ccccc4C(C)C)ncc3C)cc2)cn1`, the Potency is 541 nM (active).

`FC(F)(F)c1ccccc1-c1nc(NCc2ccc(-c3cncnc3)cc2)c2ccccc2n1`: the Potency was 1920 nM (active).

Turning to `Fc1cnc(-c2ccccc2C(F)F)nc1NCc1ccc(-n2ccnn2)cc1`, the Potency was 1210 nM (active).

For the compound `Cc1ccccc1-c1nc(NCc2ccc(-c3cccnc3)cc2)c2ccccc2n1`, the Potency was 482 nM (active).

Take `CCc1ccccc1-c1nc(NCc2ccc(-c3cccnc3)cc2)c2ccccc2n1`: the Potency was 607 nM (active).

In the case of `Cc1cnc(-c2ccccc2N(C)C)nc1NCc1ccc(-c2cccnc2)cc1`, the Potency is 429 nM (active).

`Cc1cnc(-c2ccccc2C(C)C)nc1NCc1ccc(-c2ccnc(C(F)(F)F)c2)cc1`: the Potency is 383 nM (active).

For the compound `CC(C)c1ccccc1-c1ncc(F)c(NC(C)(C)c2ccc(-c3cccnc3)cc2)n1`, the Potency is 192 nM (active).

On to `Cc1cnc(-c2ccccc2C(F)(F)F)nc1NCc1ccc(-c2cccnc2)cc1`, for which the Potency is 271 nM (active).

Take `CC(C)c1ccccc1-c1nc2c(c(NCc3ccc(-c4cccnc4)cc3)n1)CNC2`: the Potency is 1520 nM (active).

With `Cc1ccc(N2CCC(CNc3nc(-c4ccccc4C(C)C)ncc3C)CC2)cn1`, the Potency was 171 nM (active) and 60.7 nM (active).

Consider `N#Cc1c(-c2ccccc2C(F)(F)F)nc2ccccc2c1NCc1ccc(-c2cccnc2)cc1`, for which the Potency is 9610 nM (active).

Consider `Cc1cnc(-c2ccccc2C(F)F)nc1NCc1ccc(-n2ccnn2)cc1`, for which the Potency was 482 nM (active).

Turning to `Clc1ccccc1-c1nc(NCc2ccc(-c3cccnc3)cc2)c2ccccc2n1`, the Potency is 857 nM (active).

`CC(C)c1ccccc1-c1nc2c(c(NCc3ccc(-c4cccnc4)cc3)n1)CCC2`: the Potency is 136 nM (active).

On to `CC(C)c1ccccc1-c1nc(NCC2CCN(c3cccnc3)CC2)c2ccccc2n1`, for which the Potency is 85.7 nM (active).

In the case of `FC(F)(F)c1ccc(-c2nc(NCc3ccc(-c4ccnc(C(F)(F)F)c4)cc3)c3ccccc3n2)cc1`, the Potency result is “inactive”.

Regarding `Cc1cccc(C(CO)Nc2nc(-c3ccccc3C(C)C)ncc2C)c1` (stereo not given), the Potency is 1080 nM (active).

With `Cc1cnc(-c2ccccc2C(C)C)nc1NCc1ccc(-c2nn[nH]n2)cc1`, the Potency was 3830 nM (active).

`CN(Cc1ccc(-c2ccccc2)cc1)c1nc(-c2ccccc2C(F)(F)F)nc2ccccc12`: the Potency was 4290 nM (active).

As to `Cc1cnc(-c2ccccc2C(C)C)nc1NCC1CN(c2cccnc2)C1`, the Potency was 6810 nM (active).

Regarding `Cc1cnc(-c2ccccc2C(C)C)nc1NCC1CCN(c2cccnc2)C1` (stereo not given), the Potency was 429 nM (active).

`Cc1nc(NCc2ccc(-c3cccnc3)cc2)c2ccccc2n1`: the Potency entry is “inactive”.

`Cc1ccc(-c2ccc(CNc3nc(-c4ccccc4C(C)C)nc4ccsc34)cc2)cn1`: the Potency was 96.1 nM (active).

Take `Cc1ccc(N2CCC(CNc3nc(-c4ccccc4C(C)C)ncc3F)CC2)cn1`: the Potency was 96.1 nM (active).

With `CC(C)c1ccccc1-c1ncc(N(C)C)c(NCc2ccc(-c3cccnc3)cc2)n1`, the Potency is 152 nM (active).

With `Cc1cnc(-c2ccccc2C(C)(C)C)nc1NCc1ccc(-n2ccnn2)cc1`, the Potency is 136 nM (active).

In the case of `Fc1cc(Cl)cc(-c2ccc(CNc3nc(-c4ccccc4C(F)(F)F)nc4ccccc34)cc2)c1`, the Potency was 2410 nM (active).

Regarding `FC(F)(F)c1ccccc1-c1nc(NCC#Cc2cccnc2)c2ccccc2n1`, the Potency is 4.82 µM (active) and 7.64 µM (active).

(Values after PubChem BioAssay AID651605 (National Center for Advancing Translational Sciences (NCATS), 2012).)
